Assay [1] can be described thus: ATG_TAL_CIS: Attagene CIS-FACTORIAL HepG2 Assay for human TAL Basal Promoter (AID 2282966; active means hit-call score of the fitted dose curve at least 0.9, where 1 is the maximum; inactive means score below 0.9;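 further: background control endpoint measuring basal TAL promoter reporter mRNA not a specific factor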). The settings on record: HepG2 Attagene cis-factorial TAL promoter reporter; actives raise or lower the signal. The procedure, abridged: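 Background-control endpoint: basal TAL promoter reporter transcripts in transiently transfected HepG2, measured 24 h after dosing. Read-out by RT-PCR with fluorescent primer extension and capillary electrophoresis; gain or loss of signal fitted relative to DMSO.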

The nature of assay [2]: ATG_TGFb_CIS: Attagene CIS-FACTORIAL HepG2 Assay for human Transforming Growth Factor (TGF) (AID 2282967; active means hit-call score of the fitted dose curve at least 0.9, where 1 is the maximum; inactive means score below 0.9). Conditions: HepG2 Attagene CIS TGFb reporter, mRNA transcription; actives raise or lower the signal. The method, boiled down: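 Liver HepG2 line, cis-factorial reporter panel, 24 h dosing. Quantitation: RT-PCR products labeled with 6-FAM, cut with HpaI, resolved by capillary electrophoresis; DMSO-referenced bidirectional analysis.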

A short description of assay [3]: ATG_VDRE_CIS: Attagene CIS-FACTORIAL HepG2 Assay for human Vitamin D Receptor Element (VDRE) (AID 2282968; active means hit-call score of the fitted dose curve at least 0.9, where 1 is the maximum; inactive means score below 0.9). Conditions: HepG2 VDRE cis-reporter transcription, actives raise or lower the signal. The procedure, abridged:
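Measures endogenous factor activity through cis-element-driven reporter transcripts in transiently transfected HepG2. Cells are treated 24 h; reporter mRNA is quantified by RT-PCR and capillary electrophoresis; fitting is bidirectional.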

Assay [4] has as its target Nuclear receptor subfamily 1 group I member 3 (Homo sapiens) (UniProt Q14994). The assay can be described thus: ATG_CAR_TRANS: Attagene TRANS-FACTORIAL HepG2 Assay for human Constitutive Androstane Receptor (CAR) (AID 2282969).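 Further: activators raise reporter mRNA above DMSO so AC50 marks induction.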 Conditions: HepG2 Attagene TRANS-FACTORIAL CAR reporter. The procedure, abridged: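 Signal is reporter mRNA induction relative to DMSO, measured 24 h after dosing by RT-PCR with fluorescent primer extension and capillary electrophoresis. Human HepG2 liver cells carried transiently transfected chimeric NR-Gal4/GAL4-UAS reporter constructs.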

Assay [5] concerns the target X-box-binding protein 1 (Homo sapiens) (UniProt P17861). Description: ATG_Xbp1_CIS: Attagene CIS-FACTORIAL HepG2 Assay for human X-box Binding Protein 1 (XBP1) (AID 2282972; active means hit-call score of the fitted dose curve at least 0.9, where 1 is the maximum; inactive means score below 0.9). Conditions: HepG2 XBP1 cis-element reporter, Attagene multiplex; actives raise or lower the signal. The procedure, abridged: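 Multiplexed cis-reporter readout in transfected HepG2 liver cells. Exposure lasted 24 hours. Activity in either direction was fitted against DMSO as negative control and baseline.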

Assay [6] is described as follows: ATG_M_19_TRANS: Attagene TRANS-FACTORIAL HepG2 Assay for M19 Transcription Factor (Internal Marker) (AID 2282974). Conditions: HepG2 Attagene TRANS-FACTORIAL M19 internal marker reporter. The procedure, abridged:
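Fluorescence of 6-FAM-labelled reporter cDNA fragments, separated by capillary electrophoresis, served as the readout. These derived from HepG2 cells carrying transfected GAL4-UAS reporter units after 24 h dosing, with DMSO as negative control.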

Assay [7] can be described thus: ATG_GAL4_TRANS: Attagene TRANS-FACTORIAL HepG2 Assay for GAL4 (Internal Marker) (AID 2282976). Conditions: HepG2 Attagene TRANS GAL4 internal marker reporter. The method, boiled down:
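In transfected human HepG2 liver cells dosed 24 h, GAL4 reporter mRNA serves as a baseline marker. Detection by RT-PCR with fluorescent capillary electrophoresis, activity fitted upward relative to DMSO.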

The target of assay [8] is Glucocorticoid receptor (Homo sapiens) (UniProt P04150). The assay can be described thus: ATG_GR_TRANS: Attagene TRANS-FACTORIAL HepG2 Assay for human Glucocorticoid Receptor (GR) (AID 2282978).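 Further: activators score as hits since higher reporter transcript over DMSO is fitted.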 The settings on record: HepG2 Attagene TRANS GR reporter, mRNA transcription. The procedure, abridged: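 Fluorescent capillary-electrophoresis quantitation of reporter mRNA is the readout, taken 24 h after dosing human HepG2 cells carrying transiently transfected GAL4-UAS reporter units activated by chimeric NR-GAL4 fusions; activity scored as induction over DMSO.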
Sequence of Glucocorticoid receptor (Homo sapiens) (P04150 whole entry, looked up, the tested form may be a part): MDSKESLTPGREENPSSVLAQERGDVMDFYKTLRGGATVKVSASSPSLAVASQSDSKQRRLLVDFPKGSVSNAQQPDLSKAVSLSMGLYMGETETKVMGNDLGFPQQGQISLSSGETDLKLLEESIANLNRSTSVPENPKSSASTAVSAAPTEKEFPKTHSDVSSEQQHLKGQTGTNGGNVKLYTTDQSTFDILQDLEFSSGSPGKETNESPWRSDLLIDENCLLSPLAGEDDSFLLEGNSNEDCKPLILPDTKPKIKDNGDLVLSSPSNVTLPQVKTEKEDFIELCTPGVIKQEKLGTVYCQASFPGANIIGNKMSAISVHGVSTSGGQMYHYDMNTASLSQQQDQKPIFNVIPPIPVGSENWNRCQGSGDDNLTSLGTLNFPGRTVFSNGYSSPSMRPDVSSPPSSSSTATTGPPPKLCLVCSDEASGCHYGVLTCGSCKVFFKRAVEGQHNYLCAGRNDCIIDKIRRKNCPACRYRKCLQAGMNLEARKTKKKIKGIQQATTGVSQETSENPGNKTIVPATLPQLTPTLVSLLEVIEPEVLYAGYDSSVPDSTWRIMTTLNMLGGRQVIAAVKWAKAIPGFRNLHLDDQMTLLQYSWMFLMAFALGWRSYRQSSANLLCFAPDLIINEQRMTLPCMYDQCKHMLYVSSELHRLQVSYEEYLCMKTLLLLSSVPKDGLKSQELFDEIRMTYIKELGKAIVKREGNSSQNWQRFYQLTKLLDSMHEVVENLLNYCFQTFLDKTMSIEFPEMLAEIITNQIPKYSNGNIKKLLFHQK

The target in assay [9] is Oxysterols receptor LXR-alpha (Homo sapiens) (UniProt Q13133). The assay can be described thus: ATG_LXRa_TRANS: Attagene TRANS-FACTORIAL HepG2 Assay for human Liver X Receptor alpha (LXRa) (AID 2282980). Conditions: HepG2 Attagene TRANS reporter, LXRa transactivation. The procedure, abridged: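 Chemical-induced reporter mRNA measured by RT-PCR with fluorescent labelling and capillary electrophoresis after 24 h dosing of transiently transfected HepG2 cells expressing exogenous NR-Gal4 chimeras; increases scored against DMSO baseline.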
Sequence of Oxysterols receptor LXR-alpha (Homo sapiens) (Q13133 whole entry, looked up, the tested form may be a part): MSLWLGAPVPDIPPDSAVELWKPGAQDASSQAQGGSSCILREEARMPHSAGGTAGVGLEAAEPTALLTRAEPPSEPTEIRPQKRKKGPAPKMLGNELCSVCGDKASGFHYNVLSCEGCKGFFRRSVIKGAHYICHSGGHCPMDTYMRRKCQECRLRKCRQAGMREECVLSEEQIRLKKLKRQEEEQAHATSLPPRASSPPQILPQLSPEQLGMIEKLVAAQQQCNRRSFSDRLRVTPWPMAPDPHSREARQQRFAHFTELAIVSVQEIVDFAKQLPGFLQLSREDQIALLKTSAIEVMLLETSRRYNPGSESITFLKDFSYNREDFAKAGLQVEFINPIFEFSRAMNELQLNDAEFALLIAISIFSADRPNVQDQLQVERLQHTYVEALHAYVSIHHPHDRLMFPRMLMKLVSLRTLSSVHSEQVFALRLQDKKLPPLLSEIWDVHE

Assay [10] addresses Hepatocyte nuclear factor 4-alpha (Homo sapiens) (UniProt P41235). Description: ATG_HNF4a_TRANS: Attagene TRANS-FACTORIAL HepG2 Assay for human Hepatocyte Nuclear Factor 4 alpha (HNF4a) (AID 2282982). Conditions: HepG2 HNF4a transactivation reporter, mRNA readout. The method, boiled down:
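Multiplexed reporter assay: transfected HepG2, 24 h exposure, total RNA → oligo(dT) RT → PCR → 6-FAM extension → HpaI digest → CE fluorescence. DMSO = negative control.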

Assay [11] in a line: ATG_M_32_TRANS: Attagene TRANS-FACTORIAL HepG2 Assay for M32 Transcription Factor (Internal Marker) (AID 2282984). Conditions: HepG2 Attagene TRANS M32 internal marker reporter. The procedure, abridged:
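Cell-based TRANS-format assay in HepG2: exogenous chimeric GAL4 reporter units transiently expressed, compounds applied 24 h. Reporter mRNA detected by RT-PCR plus capillary electrophoresis; this readout is an internal background marker.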

The target in assay [12] is Transcriptional activator Myb (Homo sapiens) (UniProt P10242). The assay can be described thus: ATG_Myb_CIS: Attagene CIS-FACTORIAL HepG2 Assay for human Myeloblastosis (Myb) Proto-Oncogene Transcription Factor (AID 2282986; active means hit-call score of the fitted dose curve at least 0.9, where 1 is the maximum; inactive means score below 0.9). Conditions: HepG2 Attagene CIS-FACTORIAL Myb reporter transcription; actives raise or lower the signal. The procedure, abridged: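 Reporter transcript levels, quantified by fluorescent RT-PCR and capillary electrophoresis, serve as the read-out. Transfected HepG2 cells carrying cis-promoter reporter units are dosed for 24 hours, and curves are fitted bidirectionally against DMSO controls.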
Sequence of Transcriptional activator Myb (Homo sapiens) (P10242 whole entry, looked up): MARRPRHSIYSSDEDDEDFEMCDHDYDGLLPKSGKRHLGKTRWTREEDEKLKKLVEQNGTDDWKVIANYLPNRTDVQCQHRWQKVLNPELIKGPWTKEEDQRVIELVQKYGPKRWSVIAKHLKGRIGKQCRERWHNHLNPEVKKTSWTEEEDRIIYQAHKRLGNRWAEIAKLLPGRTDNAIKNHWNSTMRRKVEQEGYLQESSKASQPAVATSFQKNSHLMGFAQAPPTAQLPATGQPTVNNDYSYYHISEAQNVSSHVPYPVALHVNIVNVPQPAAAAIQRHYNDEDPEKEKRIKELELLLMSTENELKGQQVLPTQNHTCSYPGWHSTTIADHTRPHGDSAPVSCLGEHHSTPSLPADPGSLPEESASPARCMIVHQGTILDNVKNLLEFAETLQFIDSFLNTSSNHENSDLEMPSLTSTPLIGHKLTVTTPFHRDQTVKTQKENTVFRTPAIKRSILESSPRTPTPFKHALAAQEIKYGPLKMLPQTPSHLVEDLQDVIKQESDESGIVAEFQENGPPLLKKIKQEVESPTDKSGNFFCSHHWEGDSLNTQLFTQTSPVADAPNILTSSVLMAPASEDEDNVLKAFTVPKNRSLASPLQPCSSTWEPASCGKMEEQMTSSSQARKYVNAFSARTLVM

In assay [13] the target is Nuclear respiratory factor 1 (Homo sapiens) (UniProt Q16656). Description: ATG_NRF1_CIS: Attagene CIS-FACTORIAL HepG2 Assay for human Nuclear Respiratory Factor 1 (NRF1) Orphan Gene (AID 2282987; active means hit-call score of the fitted dose curve at least 0.9, where 1 is the maximum; inactive means score below 0.9). Conditions: HepG2 NRF1 cis-element reporter, Attagene multiplex; actives raise or lower the signal. The method, boiled down: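 Multiplexed cis-reporter assay, HepG2 cells, 24 h treatment. Total RNA → oligo(dT) RT → PCR with reporter-specific primers → 6-FAM primer extension → HpaI cut → CE. Bidirectional fit vs DMSO.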
Sequence of Nuclear respiratory factor 1 (Homo sapiens) (Q16656 whole entry, looked up): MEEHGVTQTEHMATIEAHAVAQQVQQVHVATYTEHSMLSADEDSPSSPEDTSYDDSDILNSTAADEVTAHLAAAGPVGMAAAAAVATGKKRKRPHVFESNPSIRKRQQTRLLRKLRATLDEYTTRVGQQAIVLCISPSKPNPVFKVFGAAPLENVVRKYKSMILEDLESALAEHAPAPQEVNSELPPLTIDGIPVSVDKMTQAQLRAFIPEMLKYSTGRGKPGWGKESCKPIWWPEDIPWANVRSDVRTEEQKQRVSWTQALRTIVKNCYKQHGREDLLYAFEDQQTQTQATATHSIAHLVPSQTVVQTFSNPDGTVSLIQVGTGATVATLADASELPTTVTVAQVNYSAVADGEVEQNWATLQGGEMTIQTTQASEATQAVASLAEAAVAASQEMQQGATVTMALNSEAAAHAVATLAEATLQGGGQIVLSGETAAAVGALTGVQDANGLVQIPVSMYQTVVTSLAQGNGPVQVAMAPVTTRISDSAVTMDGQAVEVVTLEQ

The target of assay [14] is Estrogen receptor (Homo sapiens) (UniProt P03372). The assay can be described thus: ATG_ERa_TRANS: Attagene TRANS-FACTORIAL HepG2 Assay for human Estrogen Receptor alpha (ERa) (AID 2282970). Conditions: HepG2 Attagene TRANS ERa GAL4 reporter, mRNA. The procedure, abridged: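 Reporter transcripts were measured 24 h after dosing by RT-PCR with fluorescent primer extension and capillary electrophoresis. The system is transiently transfected HepG2 expressing exogenous NR-Gal4 chimeras driving GAL4-UAS reporters; DMSO is the baseline.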

The target in assay [15] is Oxysterols receptor LXR-beta (Homo sapiens) (UniProt P55055). The assay can be described thus: ATG_LXRb_TRANS: Attagene TRANS-FACTORIAL HepG2 Assay for human Liver X Receptor beta (LXRb) (AID 2282981). The settings on record: HepG2 Attagene TRANS GAL4-LXRb reporter, mRNA. The procedure, abridged: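 After 24 h of chemical treatment, transfected HepG2 cells yield total RNA; reporter cDNA is PCR-amplified, FAM-labelled, HpaI-cut and run on capillary electrophoresis. Signal reflects chimeric LXRb-Gal4 activity on GAL4-UAS reporters.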
Sequence of Oxysterols receptor LXR-beta (Homo sapiens) (P55055 whole entry, looked up, the tested form may be a part): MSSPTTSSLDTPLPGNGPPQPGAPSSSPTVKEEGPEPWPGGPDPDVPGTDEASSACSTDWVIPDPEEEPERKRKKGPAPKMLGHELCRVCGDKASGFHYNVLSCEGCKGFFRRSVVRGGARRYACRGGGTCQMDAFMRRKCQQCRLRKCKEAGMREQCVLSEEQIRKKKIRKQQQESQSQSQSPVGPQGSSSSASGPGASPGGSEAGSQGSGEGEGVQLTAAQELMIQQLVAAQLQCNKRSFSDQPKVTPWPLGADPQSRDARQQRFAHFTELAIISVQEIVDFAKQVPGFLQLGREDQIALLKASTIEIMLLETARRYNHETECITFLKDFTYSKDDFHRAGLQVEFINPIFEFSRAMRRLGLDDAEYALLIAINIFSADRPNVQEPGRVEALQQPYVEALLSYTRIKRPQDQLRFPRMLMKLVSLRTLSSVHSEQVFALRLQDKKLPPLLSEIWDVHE

Assay [16] in a line: ATG_M_06_TRANS: Attagene TRANS-FACTORIAL HepG2 Assay for M06 Transcription Factor (Internal Marker) (AID 2282983). Conditions: HepG2 Attagene TRANS M06 internal marker reporter. The procedure, abridged: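 Background-control reporter readout: after 24 h chemical exposure of transiently transfected HepG2 (GAL4-UAS reporter units), mRNA quantified by RT-PCR with fluorescent labeling and capillary electrophoresis. Gain-of-signal fitting against DMSO baseline.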

Assay [17] deals with Nuclear receptor subfamily 4 group A member 2 (Homo sapiens) (UniProt P43354). Description: ATG_NURR1_TRANS: Attagene TRANS-FACTORIAL HepG2 Assay for human Nuclear Receptor Related Protein 1 (NURR1) (AID 2282985). The settings on record: HepG2 Attagene TRANS reporter, mRNA readout. The procedure, abridged:
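Measures transcriptional activation by an exogenous NR-Gal4 chimera in transfected HepG2 liver cells. After 24 h, reporter RNA is reverse-transcribed, amplified and resolved by capillary electrophoresis; DMSO defines baseline.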

Assay [18] has as its target Steroid hormone receptor ERR1 (Homo sapiens) (UniProt P11474). The assay can be described thus: ATG_ERRa_TRANS: Attagene TRANS-FACTORIAL HepG2 Assay for human Estrogen-Related Receptor alpha (ERRa) (AID 2282971). The settings on record: HepG2 Attagene TRANS reporter, ERRa transactivation. The method, boiled down:
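Reporter transcripts from ERRa-Gal4 chimera activity measured in transiently transfected human HepG2 cells 24 hours after dosing, using RT-PCR with 6-FAM primer extension, HpaI digestion and capillary electrophoresis; DMSO is baseline.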

Assay [19] addresses Estrogen-related receptor gamma (Homo sapiens) (UniProt P62508). Description: ATG_ERRg_TRANS: Attagene TRANS-FACTORIAL HepG2 Assay for human Estrogen-Related Receptor gamma (ERRg) (AID 2282977).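 Further: hits increase reporter signal over DMSO so potencies reflect activators.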 Conditions: HepG2 Attagene TRANS reporter, ERRg transactivation. The method, boiled down: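 Readout: fluorescent reporter-mRNA fragments resolved by capillary electrophoresis after RT-PCR and HpaI cut. Cells: transiently transfected HepG2 carrying GAL4-UAS reporters driven by exogenous NR-Gal4 chimeras, dosed 24 h. Activity fitted upward relative to DMSO baseline.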

Assay [20] has as its target Bile acid receptor (Homo sapiens) (UniProt Q96RI1). Description: ATG_FXR_TRANS: Attagene TRANS-FACTORIAL HepG2 Assay for Farnesoid X Receptor (FXR) (AID 2282979).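 Further: hits raise reporter mRNA above DMSO so AC50 marks FXR activation.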 Conditions: HepG2 Attagene TRANS FXR-GAL4 reporter transcription. The method, boiled down: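 Reporter transcripts from transfected HepG2 cells were measured 24 h after dosing, using RT-PCR with capillary electrophoresis of 6-FAM-labelled fragments. The read-out reflects activity of exogenous FXR-Gal4 chimera on GAL4-UAS units, with induction relative to DMSO.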

As a reminder, the AC50 is the midpoint of the concentration-response curve, whichever way the signal moves.

Structures are written as SMILES. Results filed as inconclusive are left out. The source made the active and inactive calls. How the source made its calls, unless noted: active means hit-call score of the fitted dose curve at least 0.9, where 1 is the maximum; inconclusive means response in the unintended direction; inactive means score below 0.9.

Sequence of Nuclear receptor subfamily 4 group A member 2 (Homo sapiens) (P43354 whole entry, looked up, the tested form may be a part): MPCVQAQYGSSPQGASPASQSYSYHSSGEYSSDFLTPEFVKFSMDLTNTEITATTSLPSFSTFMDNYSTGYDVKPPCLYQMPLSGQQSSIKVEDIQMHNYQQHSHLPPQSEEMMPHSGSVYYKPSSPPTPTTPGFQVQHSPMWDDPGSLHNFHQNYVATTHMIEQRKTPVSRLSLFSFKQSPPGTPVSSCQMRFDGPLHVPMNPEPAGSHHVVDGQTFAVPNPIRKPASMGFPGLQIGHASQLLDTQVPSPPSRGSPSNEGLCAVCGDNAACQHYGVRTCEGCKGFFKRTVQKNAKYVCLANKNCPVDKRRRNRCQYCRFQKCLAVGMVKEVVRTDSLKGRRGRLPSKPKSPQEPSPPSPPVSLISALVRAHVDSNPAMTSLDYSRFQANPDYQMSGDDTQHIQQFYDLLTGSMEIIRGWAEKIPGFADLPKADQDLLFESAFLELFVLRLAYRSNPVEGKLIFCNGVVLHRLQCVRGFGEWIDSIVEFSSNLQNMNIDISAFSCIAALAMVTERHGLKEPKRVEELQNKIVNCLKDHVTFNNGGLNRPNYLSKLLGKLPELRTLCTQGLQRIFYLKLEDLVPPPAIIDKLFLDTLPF
Sequence of Nuclear receptor subfamily 1 group I member 3 (Homo sapiens) (Q14994 whole entry, looked up, the tested form may be a part): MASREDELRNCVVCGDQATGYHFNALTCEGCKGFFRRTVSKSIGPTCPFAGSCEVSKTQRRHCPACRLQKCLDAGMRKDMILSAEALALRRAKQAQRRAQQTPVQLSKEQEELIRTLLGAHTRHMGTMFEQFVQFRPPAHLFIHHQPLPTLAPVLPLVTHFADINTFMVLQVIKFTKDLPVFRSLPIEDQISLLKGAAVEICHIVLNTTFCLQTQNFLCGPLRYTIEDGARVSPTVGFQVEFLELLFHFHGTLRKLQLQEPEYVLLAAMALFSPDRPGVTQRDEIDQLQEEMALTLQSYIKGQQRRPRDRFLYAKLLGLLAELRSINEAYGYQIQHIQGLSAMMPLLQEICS
Sequence of Steroid hormone receptor ERR1 (Homo sapiens) (P11474 whole entry, looked up, the tested form may be a part): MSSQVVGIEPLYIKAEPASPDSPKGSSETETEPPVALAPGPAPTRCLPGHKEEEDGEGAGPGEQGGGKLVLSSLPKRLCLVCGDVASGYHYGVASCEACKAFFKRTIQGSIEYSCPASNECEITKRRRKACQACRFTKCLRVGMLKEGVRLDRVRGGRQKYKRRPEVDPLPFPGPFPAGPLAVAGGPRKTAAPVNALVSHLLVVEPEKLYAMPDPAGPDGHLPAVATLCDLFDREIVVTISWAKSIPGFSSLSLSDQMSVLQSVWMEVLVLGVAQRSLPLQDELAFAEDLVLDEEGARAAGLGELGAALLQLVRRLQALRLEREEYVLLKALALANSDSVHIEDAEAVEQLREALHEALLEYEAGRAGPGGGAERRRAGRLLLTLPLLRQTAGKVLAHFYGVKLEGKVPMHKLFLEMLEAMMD
Sequence of Hepatocyte nuclear factor 4-alpha (Homo sapiens) (P41235 whole entry, looked up): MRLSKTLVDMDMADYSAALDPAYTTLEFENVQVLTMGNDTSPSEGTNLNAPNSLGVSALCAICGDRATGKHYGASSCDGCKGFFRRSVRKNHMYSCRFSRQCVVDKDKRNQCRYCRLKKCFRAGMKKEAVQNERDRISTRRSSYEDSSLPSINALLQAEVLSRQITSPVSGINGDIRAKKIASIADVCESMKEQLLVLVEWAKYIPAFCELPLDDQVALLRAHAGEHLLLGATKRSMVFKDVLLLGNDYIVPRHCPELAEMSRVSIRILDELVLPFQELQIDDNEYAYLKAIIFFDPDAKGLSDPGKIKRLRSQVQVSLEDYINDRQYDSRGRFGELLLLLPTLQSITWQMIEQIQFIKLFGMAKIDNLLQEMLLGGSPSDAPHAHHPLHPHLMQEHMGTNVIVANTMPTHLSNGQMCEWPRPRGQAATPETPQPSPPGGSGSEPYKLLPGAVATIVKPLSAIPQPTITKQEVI
Sequence of X-box-binding protein 1 (Homo sapiens) (P17861 whole entry, looked up): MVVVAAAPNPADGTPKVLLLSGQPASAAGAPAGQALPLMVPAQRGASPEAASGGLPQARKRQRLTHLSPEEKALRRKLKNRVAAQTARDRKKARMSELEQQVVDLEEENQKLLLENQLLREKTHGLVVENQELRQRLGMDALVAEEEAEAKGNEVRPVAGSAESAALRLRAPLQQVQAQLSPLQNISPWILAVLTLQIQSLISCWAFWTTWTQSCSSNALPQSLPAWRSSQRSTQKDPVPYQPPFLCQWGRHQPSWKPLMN

Take `CC(=O)NCCO`: the outcome in assay [1], in assay [2], in assay [3], in [4], in assay [5] and in assay [6] was inactive. For the same compound, the compound was classed as inactive in assay [7], in [8], in [9], in assay [10], in assay [11] and in assay [12]. The result in assay [13] was inactive.

As to `O=C(Nc1ccc2c(O)c(N=Nc3ccc(N=Nc4ccc(S(=O)(=O)O)cc4)cc3)c(S(=O)(=O)O)cc2c1)c1ccccc1`, the result in assay [1], in assay [2], in assay [3], in assay [4], in assay [14] and in assay [5] was inactive. The call in assay [7], in [9], in assay [15], in assay [16], in assay [11] and in assay [17] was inactive. Moreover, the call in assay [12] and in assay [13] was inactive.

`N[C@@H](Cc1cc(I)c(Oc2cc(I)c(O)c(I)c2)c(I)c1)C(=O)O`: the result in assay [1], in [2], in [4], in [5], in [6] and in assay [8] was inactive. For the same compound, the compound was called inactive in assay [15], in assay [10], in assay [16], in assay [11], in [17] and in assay [12]. Also, in [13], the compound was called inactive. Moreover, in assay [3], the concentration at half-maximal activity (AC50) was 18.8 µM (active).

For `Nc1ccc(N)c2c1C(=O)c1ccccc1C2=O`, the result in assay [1], in [2], in [4], in assay [18], in assay [7] and in assay [19] was inactive. Moreover, the result in assay [8], in assay [20], in assay [10], in assay [11], in assay [17] and in assay [12] was inactive. Also, the result in assay [13] was inactive. The AC50 in [3] was 6.59 µM (active); in [5], 2.57 µM (active).

On to `CCCC(=O)c1ccccc1`, for which the outcome in [1], in assay [2], in assay [3], in [4], in assay [18] and in assay [5] was inactive. Moreover, the compound was classed as inactive in assay [6], in assay [7], in [19], in [8], in assay [9] and in [15]. For the same compound, the call in assay [16], in [11], in assay [12] and in assay [13] was inactive.

Turning to `CCCCC(CC)(CO)CO`, the call in assay [1], in assay [2], in [3], in assay [4], in [5] and in [6] was inactive. The outcome in assay [7], in assay [12] and in assay [13] was inactive.

Turning to `C1CCOC1`, the call in assay [1], in [2], in assay [3], in assay [4], in [18] and in assay [5] was inactive. Also, the compound was called inactive in assay [6], in assay [7], in [19], in assay [8], in [20] and in assay [10]. Further, the result in assay [16], in assay [11], in [17], in assay [12] and in [13] was inactive.

On to `C=CC(=O)OCCC#N`, for which the result in assay [1], in assay [2], in assay [4], in [18], in assay [19] and in assay [15] was inactive. For the same compound, the outcome in assay [10], in assay [16], in [17] and in [13] was inactive. Moreover, the half-maximal activity concentration (AC50) in [3] is 48.8 µM (active).

For the origin of these results see PubChem BioAssay (EPA / NIEHS).
